# Screens: PubChem BioAssay, National Center for Advancing Translational Sciences (NCATS)
# The list is not random: actives were taken first. Their share in the collection is about 3.1%.
# PMP22 txn: modulators of PMP22 gene transcription in S16 Schwann cells; hit rate 2% among 43,000; Potency, µM (series often up to 57.5 µM), inactives show at the top dose activity change, negative = inhibition, hits mostly inhibitors; S16 Pmp22-F2sN Schwann cells, FLuc/NLuc coincidence luminescence, 24 h; active = clear falling dose curves in both reporters; inconclusive = both reporters move, but less clearly or upward; inactive = either reporter flat; the % is the NLuc reporter signal; also: potency is read from the fitted curve at half-maximal effect; % is scaled to controls: 0 for no effect and ±100 for the full control effect
#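 Reporter cells (S16 Pmp22-F2sN, 500–1,000 per well) exposed to compounds for 24 h, 37C, 5% CO2; lysis with FLuc read after 10 min, then Stop&Glo and NLuc read after 10 min.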
# OvCa metastasis: ovarian cancer metastasis inhibition, 3D TME model | hit rate 0.1% among 46,000 | Potency, µM (highest dose often 45.8 µM), for the others: at the top dose activity change, negative = inhibition, actives largely listed as inhibitors | SKOV3ip1-GFP adhesion/invasion on 3D omental model, fluorescence;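 also: potency is read from the fitted curve at half-maximal effect; plate controls were DMSO wells for no effect and tomatine positive control wells for full effect; nearly all actives have a fitted effect of over 65% in size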
#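 Primary human omental fibroblast/mesothelial 3D culture pre-formed 48 h. SKOV3ip1-GFP cells added with compounds (0.36-46 umol/L), incubated 2 h RT/16 h 37 C, fixed; GFP cells quantified at 488/509 nm.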
# pS6 MEF inh: mTORC1 pathway inhibition measured by phospho-rpS6 | Tsc2-/- p53-/- MEF, phospho-rpS6 immunofluorescence/PI, 24 h | Potency, µM (top dose mostly 38.3 µM), without a hit: at the highest dose activity change, negative = inhibition, actives largely listed as inhibitors | hit rate 0.78% among 44,000;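 also: potency is read from the fitted curve at half-maximal effect; plate controls were DMSO for no effect and rapamycin for full effect; nearly all actives have a fitted effect of over 50% in size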
#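 Read-out: phospho-S6 Alexa-488 intensity over PI intensity per well, scored as % active cells using thresholds from rapamycin (7.5 nM) and DMSO controls. Tsc2-/-, p53-/- MEFs exposed to compound for 24 h; PI cell count recorded as viability.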
# p53null 32C kill: kills p53 null cells at the permissive temperature. H1299-neo p53 null cells, ATP luminescence, 24 h, 32C. Potency, µM (series often up to 46.1 µM), without a hit: at the highest dose activity change, negative = cytotoxicity, hits mostly cytotoxic. hit rate 0.62% among 55,000. AID 903;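 also: potency is read from the fitted curve at half-maximal effect; 0% = DMSO only and -100% = full killing by 100 µM tamoxifen; nearly all actives have a fitted effect of over 55% in size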
#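 Luminescent ATP readout gave cell viability of p53-null H1299-neo cells after a 24 h compound exposure at the permissive 32C. Titrations ran up to 46 uM, and AC50s were fitted with the standard Hill equation.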
# S16 viability: S16 Schwann cell cytotoxicity. S16 Pmp22-F2sN Schwann cells viability, CellTiter-Glo, 24 h. Potency, µM (top dose mostly 57.5 µM), without a hit: at the highest dose activity change, negative = cytotoxicity, hits mostly cytotoxic. hit rate 0.48% among 43,000. AID 1508642; also: potency is read from the fitted curve at half-maximal effect; % is scaled to controls: 0 for no effect and ±100 for the full control effect; nearly all actives have a fitted effect of over 65% in size
#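 Used to flag compounds lowering reporter output through toxicity, this quantitative HTS measures ATP-based CellTiter-Glo luminescence in S16 Pmp22-F2sN Schwann cells after 24 h compound exposure at 37C.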
# p53null 39C tox: kills p53 null cells at the nonpermissive temperature; AID 904; H1299 p53-null (neo) cells, 39C, ATPlite viability, 24 h; hit rate 0.97% among 55,000; Potency, µM (top dose mostly 46.1 µM), for inactives: at the highest dose activity, negative = cell killing, hits mostly cytotoxic;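 also: potency is read from the fitted curve at half-maximal effect; 0% = DMSO only and -100% = full killing by 100 µM tamoxifen; nearly all actives have a fitted effect of over 50% in size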
#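 Cells seeded at 600/well, 37C overnight. Compound added (up to 46 uM), plates shifted to 39C for 24 hr. ATPlite added, luminescence read after 20 min at room temperature.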
# NLuc saturating: counter-screen for PMP22 expression modulators: NanoLuc inhibition, saturating substrate | Secreted NLuc enzyme (filtered S16 cell medium), Nano-Glo luminescence | shares compounds with PMP22 txn | hit rate 4% among 690 | Potency, µM (series often up to 57.5 µM), for the others: at the highest dose activity change, negative = inhibition, most hits filed as inhibitors | AID 1508638; also: potency is read from the fitted curve at half-maximal effect; % is scaled to controls: 0 for no effect and ±100 for the full control effect
# NLuc Km ctr: NanoLuc inhibition at Km substrate, PMP22 artifact check; hit rate 5% among 690; Potency, µM (top dose mostly 57.5 µM), inactives show at the top dose activity change, negative = inhibition, usual class: inhibitors; secreted NLuc enzyme, coelenterazine luminescence, Km conditions; shares compounds with PMP22 txn; also: potency is read from the fitted curve at half-maximal effect; % is scaled to controls: 0 for no effect and ±100 for the full control effect
# FLuc ctr PMP22: firefly luciferase enzyme inhibition artifact for PMP22 screen. shares compounds with PMP22 txn. purified P. pyralis FLuc, luminescence, 10 min. Potency, µM (doses to about 57.5 µM), for inactives: at the highest dose activity, negative = inhibition, actives largely listed as inhibitors. 690 tested, under 10 active; also: % of control where 0% means no effect
# Target sequence (P08659 whole entry, looked up): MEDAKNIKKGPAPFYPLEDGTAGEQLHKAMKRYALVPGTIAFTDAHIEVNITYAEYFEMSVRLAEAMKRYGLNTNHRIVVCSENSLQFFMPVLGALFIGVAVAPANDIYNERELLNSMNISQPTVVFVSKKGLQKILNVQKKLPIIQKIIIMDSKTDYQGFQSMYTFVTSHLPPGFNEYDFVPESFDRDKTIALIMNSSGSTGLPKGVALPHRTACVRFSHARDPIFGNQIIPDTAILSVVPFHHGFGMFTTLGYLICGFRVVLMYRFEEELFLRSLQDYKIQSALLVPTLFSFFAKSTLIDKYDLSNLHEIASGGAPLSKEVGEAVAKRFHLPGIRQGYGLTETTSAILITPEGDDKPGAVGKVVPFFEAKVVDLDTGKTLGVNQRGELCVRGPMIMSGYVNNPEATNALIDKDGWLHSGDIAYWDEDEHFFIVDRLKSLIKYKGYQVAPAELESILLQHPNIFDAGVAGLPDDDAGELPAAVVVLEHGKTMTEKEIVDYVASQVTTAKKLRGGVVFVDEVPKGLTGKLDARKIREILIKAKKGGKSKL
# S16 viab conf: S16 Schwann cell cytotoxicity, confirmatory; shares compounds with PMP22 txn; S16 Schwann cells viability, CellTiter-Glo ATP luminescence, 24 h; Potency, µM (series often up to 57.5 µM), for inactives: top-dose activity change, negative = viability loss, actives largely listed as cytotoxic; hit rate 7% among 690; AID 1508641; also: potency is read from the fitted curve at half-maximal effect; % is scaled to controls: 0 for no effect and ±100 for the full control effect
# PMP22 txn cnf: confirmation of modulators of PMP22 gene transcription in S16 cells | S16 Schwann cells Pmp22-F2sN, dual luciferase, 24 h | AID 1508646 | Potency, µM (highest dose often 57.5 µM), without a hit: at the highest dose activity change, negative = inhibition, most hits filed as inhibitors | shares compounds with PMP22 txn | hit rate 22% among 690; active = clear falling dose curves in both reporters; inconclusive = both reporters move, but less clearly or upward; inactive = either reporter flat; the % is the FLuc reporter signal; also: potency is read from the fitted curve at half-maximal effect
# PMP22 prot conf: confirmation of modulators of rat PMP22 protein expression | shares compounds with PMP22 txn | S16 Schwann cells Pmp22-HiBiT, luminescence, 48 h | Potency, µM (titrated, usually from 27.9 µM), without a hit: at the highest dose activity change, negative = inhibition, most hits filed as inhibitors | 95 tested, under 10 active
# Target sequence (P25094 whole entry, looked up): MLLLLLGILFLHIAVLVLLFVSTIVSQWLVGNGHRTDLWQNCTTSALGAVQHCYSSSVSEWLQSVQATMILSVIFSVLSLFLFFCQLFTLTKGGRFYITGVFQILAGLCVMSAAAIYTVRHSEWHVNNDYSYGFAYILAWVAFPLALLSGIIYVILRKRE
# An asterisk follows results filed as active; i = inactive; ? = inconclusive; . = no result shown. Unless noted, calls follow the shape of the dose curve; as a rule, active = well fitted curve in the direction sought with a large enough effect; inconclusive = small, poorly fitted or top-dose-only effect, or another doubt; inactive = no such curve, though single readings can be large; an effect the other way counts as inactive or inconclusive.
SMILES,PMP22 txn,OvCa metastasis,pS6 MEF inh,p53null 32C kill,S16 viability,p53null 39C tox,NLuc saturating,NLuc Km ctr,FLuc ctr PMP22,S16 viab conf,PMP22 txn cnf,others
CCOc1ccccc1NC(=O)C1CCN(S(=O)(=O)c2c(C)noc2/C=C/c2ccco2)CC1,9.46µM*,i,-14.2%,2.6%,0.0%,10.7%,?,-3.7%,5.8%,9.0%,-14.9%,
Cc1nc(NC(=O)N2CCC[C@@H]2C(N)=O)sc1-c1csc(C(C)(C)C)n1,.,3.4%,.,.,.,.,.,.,.,.,.,
COc1cc2nccc(Oc3ccc(NC(=O)C4(C(=O)Nc5ccc(F)cc5)CC4)cc3)c2cc1OC,.,-5.8%,.,.,.,.,.,.,.,.,.,
COc1ccccc1CNC(=O)CCCCn1c(=O)c2ccccc2n(Cc2ccccc2C)c1=O,14.1µM*,i,-8.4%,7.5%,-4.5%,-6.6%,-16.3%,?,1.9%,-25.7%,?,
CCOc1ccccc1NC(=O)c1c(NC(=O)COc2ccccc2)sc2c1CCCCC2,12.7µM*,-27.4%,-4.0%,-1.7%,0.5%,-13.3%,0.3%,3.1%,-2.2%,6.9%,3.1%,
CC1Cc2cc(S(=O)(=O)NCCc3ccc(Cl)cc3)ccc2N1C(=O)C1CCC1 (stereo unspecified),.,0.9%,-6.7%,11.2%,.,-28.3%,.,.,.,.,.,
Cc1c(C(=O)OC2CCC(C)CC2)[nH]c2c1C(=O)CC(c1ccccc1Cl)C2 (stereo unspecified),10.1µM*,i,?,29.5%,-27.8%,38.4%,?,-5.0%,6.4%,10.2%,-22.6%,
Fc1ccc(F)c(Nc2c3c(nc4ccc(Cl)cc24)CCC3)c1,18.9µM*,i,2.2%,17.8%,-10.2%,16.6%,?,?,3.2%,-1.6%,-30.9%,
C[N+]1(C)[C@@H]2C[C@@H](OC(=O)C(O)(c3cccs3)c3cccs3)C[C@H]1[C@@H]1O[C@@H]12,.,5.7%,.,.,.,.,.,.,.,.,.,
CCOc1ccc(OCC)c(NC(=O)c2nnn(CC(=O)Nc3cc(Cl)ccc3OC)c2N)c1,11.3µM*,?,-17.1%,-16.5%,14.3%,-6.8%,-3.6%,6.6%,6.6%,?,13.7µM*,
COc1ccc(-c2noc(CSc3nnc(-c4ccncc4)n3-c3ccccc3)n2)cc1,13.5µM*,i,-6.8%,-2.3%,?,-9.3%,?,?,-22.3%,-13.5%,6.15µM*,
COCCNC(=O)c1ccc(-n2c(-c3ccccc3)cc3c2CCC(C)C3)cc1 (stereo unspecified),10µM*,i,3.7%,14.8%,?,42.5%,-16.0%,?,-4.1%,-5.3%,-38.6%,
CC(=O)c1cccc(NC(=O)c2noc3c2CCCC3)c1,.,31.5%,1.1%,?,.,?,.,.,.,.,.,
CCN1CCN(Cc2ccc(-c3cc4c(N[C@H](C)c5ccccc5)ncnc4[nH]3)cc2)CC1,.,2.9%,.,.,.,.,.,.,.,.,.,
Cc1cccc(C2CC(=O)Nc3cc4c(cc32)OCO4)c1 (stereo unspecified),?,i,-12.4%,26.6%,-3.9%,-10.3%,.,.,.,.,.,
CCCSc1ncc(Cl)c(C(=O)Nc2ccc(S(=O)(=O)N3CCCCC3C)cc2)n1 (stereo unspecified),10.8µM*,1.2%,-29.5%,17.2%,?,1.7%,-17.9%,-15.7%,15.5%,1.1%,?,
NC(=NCCCCCCN=C(N)N=C(N)Nc1ccc(Cl)cc1)N=C(N)Nc1ccc(Cl)cc1,.,-9.4%,.,.,.,.,.,.,.,.,.,
O=C(NCc1ccncc1)C12C[C@H]3C[C@@H](C1)CC(c1ccc(Cl)cc1)(C3)C2,.,22.1%,.,.,.,.,.,.,.,.,.,
COc1ccc(NC(=O)CCn2c(=O)c3cccn3c3cccnc32)cc1Cl,-16.8%,-1.7%,-0.9%,-3.5%,17.8%,-23.1%,.,.,.,.,.,
Cn1c(SCc2ccccc2F)nc2c([nH]c3ccccc32)c1=O,-3.3%,0.8%,-7.5%,-0.9%,0.6%,-10.4%,.,.,.,.,.,
CCN(CC)c1ccc(NC(=O)CCCN2C(=O)C(c3ccccc3)Oc3cccnc32)c(C)c1 (stereo unspecified),14.5µM*,7.8%,-13.7%,-3.6%,8.2%,8.3%,-10.5%,?,-9.0%,-17.3%,?,
CC(=O)Nc1nc(C)c(-c2ccc(Cl)c(S(=O)(=O)NCCO)c2)s1,.,-13.1%,.,.,.,.,.,.,.,.,.,
COc1ccc(NC(=O)c2cc3c(s2)-c2c(C)cccc2OC3)cc1Cl,15.8µM*,20.4%,-2.8%,-11.6%,28.2µM*,-1.4%,-8.0%,-0.6%,-13.7%,?,?,
CCOC(=O)N1CCN(Cc2nc3cc(NC(=O)c4ccc(F)cc4)ccc3n2C(C)C)CC1,?,-7.1%,?,-3.9%,?,-3.4%,.,.,.,.,.,
Cc1c(Cl)ccc2sc(NC(=O)c3ccc(S(=O)(=O)N4CCCC4)cc3)nc12,9.9%,-10.6%,0.6%,0.4%,8.3%,-11.2%,.,.,.,.,.,
